High-throughput results deposited in PubChem BioAssay by Broad Institute.
The sample as a whole holds a higher share of hits than the screen did.
Tg IFNy HTS = inhibitors of Toxoplasma gondii growth with IFN-gamma | Toxoplasma gondii growth in IFN-gamma-treated host cells; active compounds read low | activity change, negative = inhibition, % (concentration not given with the values) | 69,000 compounds, 3.8% hits; in the data active means activity change below about -70%, passing the limit was not always enough;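 further: host cells are HeLa cells infected with Toxoplasma gondii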
A number is an active result; i = inactive; ! = not active in a repeat.

SMILES	Tg IFNy HTS
COc1ccc(-c2nc(C)c(CCNS(=O)(=O)c3ccc(C)cc3)s2)cc1OC	i
O=C(Nc1ccc2c3c(cccc13)CC2)c1nc(-n2cnnc2)n[nH]1	-80
O=S(=O)(Cc1ccc(Cl)cc1)CC(O)COc1ccc(F)cc1 (configuration not stated)	i
Cc1c(C(=O)N2CCOc3ccc(-c4ccc(N)nc4)cc3C2)ccc(S(C)(=O)=O)c1F	i
COC(=O)c1c(NCCc2c[nH]c3ccccc23)c2cc(Cl)ccc2[nH]c1=O	-115
CC1CC(C)(C)N2C(=O)C(=O)c3cc(OC(=O)c4ccccc4)cc1c32 (configuration not stated)	-95.9
COc1ccc(-c2nc(NC3CCN(Cc4ccccc4)CC3)c3ccccc3n2)cc1	i
CC(C)c1noc(CCNC(=O)c2cn3c(n2)CNCC3)n1	i
O=C(O)CCCN1CCC(O[C@@H](c2ccc(Cl)cc2)c2ccccn2)CC1	i
O=C(NCc1cccnc1-n1cncn1)c1ccc2c(c1)CCCO2	i
O=C1Nc2cc(Cl)ccc2Oc2ccccc21	i
COC(=O)c1c(NCc2ccccc2Br)c2cc(F)ccc2[nH]c1=O	i
O=C(Cn1cc(C(F)(F)F)ccc1=O)N1C[C@@H]2[C@@H]3CC[C@@H](C3)[C@@H]2C1	i
C=CCC(CC=C)(NC(=O)CCC(=O)OC)c1ccccc1	i
Cc1cccc(C2(CNC(=O)CCn3cnnn3)CCOCC2)c1	i
CCOc1ccc(C2c3[nH]c4ccccc4c3CCN2C(=O)C2CCC2)cc1 (configuration not stated)	i
CCCCc1ccc2nc(NC(=O)OC)[nH]c2c1	i
Cc1c(C(=O)N2CCCC(c3ccn[nH]3)C2)nnn1Cc1ccccc1 (configuration not stated)	i
CCOC(=O)c1nc(N(C)c2ccccc2C)c2ccccc2n1	i
O=C(c1cccs1)n1ccc(-c2nc3ccccc3s2)n1	i
Cc1nc(CN2C(=O)C[C@H]3[C@H]2CCN3C(=O)c2ccoc2)cs1	i
CCSc1nnc(NC(=O)CCc2ccc(C)o2)s1	i
O=C(NO)c1ccccc1O	i
Nc1nc(NCCc2ccc(O)cc2)nc2nc(-c3ccco3)nn12	-80.2
COc1cc2c(cc1OC)CN(CC(=O)Nc1cc(C)cc3cccnc13)CC2	i
SMILES	Tg IFNy HTS
CNC(=O)c1cc(-c2ccn[nH]2)ccc1Cl	i
COc1cccc(OCCN2CCN(c3ncnc4c3CCNC4)CC2)c1	i
C[C@]12CCC(=O)C=C1CCC1C2C(=O)C[C@@]2(C)C1CC[C@]2(O)C(=O)CO (some centres not stated)	i
O=C(c1ccc2c(c1)OCO2)N1CCc2c([nH]c3ccccc23)C1c1ccccc1 (configuration not stated)	-97.9
CC1CCN(CCCC(=O)c2ccc(F)cc2)CC1	i
c1ccc(CN2CCCN(c3nccc(CN4CCc5ccccc5C4)n3)CC2)cc1	i
CCCCCCSc1ncc(C#N)c(N)n1	i
CN(Cc1noc2c1CCCC2)c1ncnc2c1CCN(C(=O)C1CC1)C2	i
CC1CCN(S(=O)(=O)c2ccc3c(c2)CCC(=O)N3CC(=O)N2CCN(C)CC2)CC1	i
C[C@H](CO)N1C[C@H](C)[C@@H](CN(C)CC2CC2)OCCCC[C@H](C)Oc2ccc(NC(=O)c3ccccc3)cc2C1=O	i
CCN(CC)c1nc(C(=O)N2CCC(N3CCCCC3)CC2)nc2nc(C)cc(C)c12	i
Nc1nc(-c2ccccc2)nn1C(=O)c1cccs1	i
O=C(O)CCCCCNS(=O)(=O)/C=C/c1ccccc1	i
C#C[C@]1(O)CCC2C3CCC4=Cc5oncc5C[C@]4(C)C3CC[C@@]21C (some centres not stated)	-73.7!
Cn1ccnc1CN1C[C@H]2CN(C(=O)c3cscn3)C[C@@H]2C1	i
Cc1ccccc1NC(=O)Cn1ncc2c(N3CCCCCC3)ncnc21	i
COc1cccc(NC(=O)C[C@H]2CC[C@@H]3[C@H](COc4ccc(NS(=O)(=O)c5cccc(F)c5)cc4C(=O)N3C)O2)c1	i
CCCS(=O)(=O)Nc1ccc(F)c(C(=O)c2c[nH]c3ncc(Cl)cc23)c1F	i
Cc1cccc(-c2[nH]c(C(C)(C)C)nc2-c2ccc3c(c2)OCO3)n1	-83
CCN(CC1CCOCC1)C(=O)CCn1c(C)cc(C)nc1=O	i
C=C(C)[C@@H]1CC[C@]2(C(=O)O)CC[C@]3(C)[C@H](CC[C@@H]4[C@@]5(C)CC[C@H](OC(=O)CC(C)(C)C(=O)O)C(C)(C)[C@@H]5CC[C@]43C)[C@@H]12	-73.2
CN1C(=O)CCc2cc(NC(=O)c3ccnn3C)ccc21	i
Fc1cccc(CN2CCN(Cc3ccc(-c4ccccc4)nc3)CC2)c1	i
Cc1ccc2[nH]c3c(c2c1)CCNC31C(=O)Nc2ccccc21 (configuration not stated)	i
Cc1ccsc1[C@@H]1CCN(C(=O)c2cccc(=O)[nH]2)C[C@H]1O	i
SMILES	Tg IFNy HTS
COc1ccc(-c2nc(C)c(CCNS(=O)(=O)c3ccc(Oc4ccccc4)cc3)s2)cc1OC	-97
O=C(CCC(=O)NC(c1cccnc1)C(F)(F)F)NC1CCCC1 (configuration not stated)	i
CCOCCCNC(=O)N1CCC2(CC1)Nc1cc(OC)ccc1-n1cccc12	i
CC(C)N1C2CCN(Cc3ccoc3)CC2C[C@H]1CN1CCCC1 (some centres not stated)	i
C=C(C)CN1CC(C(=O)O)CC1=O (configuration not stated)	i
CCn1ncc2c1C(COC)N(C(=O)COc1ccccc1)CC2 (configuration not stated)	i
COc1ccc(S(=O)(=O)Nc2ccc3c(c2)C(=O)N([C@H](C)CO)C[C@@H](C)[C@@H](CN(C)S(=O)(=O)c2ccc(Cl)cc2)OCCCC[C@@H](C)O3)cc1	-110
CS(=O)(=O)N[C@@H]1CCN(CC2CCOC2)[C@H]1Cc1ccccc1 (some centres not stated)	i
COc1ccc(CNCCCSc2ncccn2)cc1	i
O=C1NCCC12CCCN(Cc1ccncc1)CC2 (configuration not stated)	i
O=S(=O)(c1ccc(Cl)s1)N1CCC2(CC1)Nc1cc(F)ccc1-n1cccc12	i
CC(C)(C)c1csc(=S)n1CCc1ccc(Cl)cc1	-87.4
CC(=O)CSc1nnc(-c2ccc(S(=O)(=O)N3CCOCC3)cc2)o1	i
CCOc1ccc(CCNc2nc(-c3nnc(-c4ccccc4)o3)nc3ccccc23)cc1OCC	i
CCCC(=O)N1CCCN(c2nc(N)c3cc(OC)c(OC)cc3n2)CC1	i
CC(NC(=O)c1cc(-c2ccc(F)cc2)no1)c1nc2ccccc2n1C(C)C (configuration not stated)	i
CC(=O)N1CC[C@@H]2[C@H]1c1cc(-c3ccccc3)ccc1N[C@@H]2CO	i
CS(=O)(=O)c1ccc(C(=O)Nc2ccccc2Cl)cc1	i
O=C(Nc1cccc(Cl)c1)N[C@@H]1CC[C@@H](CCn2cc(Cc3ccccc3)nn2)O[C@@H]1CO	-74
